This is an account of results in PubChem BioAssay.

Structures are written as SMILES. Activity calls are given as the source filed them.

Experiment [1] is described as follows: small molecules captured by biotinylated probe aFSTL3 – biochemical, small-molecule microarray, fluorescence 635/667, stem cell growth factor project, primary screen (AID 1064).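 Note: measures binding of the biotinylated anti-FSTL3 antibody to printed compounds.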 Conditions: higher = more signal.
Experiment [2] in a line: binders from COS7 lysate, DM2A8 probe, primary screen, torsin A project, cell lysate, small-molecule microarray, fluorescence 635/667 (AID 1065). Conditions: higher = more signal, COS7 lysate expressing mutant human TOR1A.
The nature of experiment [3]: small molecules captured by biotinylated probe aFGF2 – biochemical, small-molecule microarray, fluorescence 635/667, stem cell growth factor project, primary screen (AID 1067).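 Note: measures binding of biotinylated aFGF2 protein to printed compounds on slides; z-score merges feature fluorescence and signal-to-noise across triplicate slides.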 Conditions: higher = more signal.
A short description of experiment [4]: small molecules captured by biotinylated probe aFGF10 – biochemical, small-molecule microarray, fluorescence 635/667, stem cell growth factor project, primary screen (AID 1071).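 Note: score merges 667 nm spot intensity and signal to noise from triplicate slides.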 Conditions: higher = more signal.
The target of experiment [5] is Neurogenic locus notch homolog protein 2 (Homo sapiens) (UniProt Q04721). Kind of experiment: small molecules binding Notch2 protein – biochemical, small-molecule microarray, 635 nm fluorescence, stem cell growth factors, primary screen (AID 1073). Particulars: higher = more signal.
Neurogenic locus notch homolog protein 2 (Homo sapiens), sequence (Q04721 whole entry, looked up, canonical isoform): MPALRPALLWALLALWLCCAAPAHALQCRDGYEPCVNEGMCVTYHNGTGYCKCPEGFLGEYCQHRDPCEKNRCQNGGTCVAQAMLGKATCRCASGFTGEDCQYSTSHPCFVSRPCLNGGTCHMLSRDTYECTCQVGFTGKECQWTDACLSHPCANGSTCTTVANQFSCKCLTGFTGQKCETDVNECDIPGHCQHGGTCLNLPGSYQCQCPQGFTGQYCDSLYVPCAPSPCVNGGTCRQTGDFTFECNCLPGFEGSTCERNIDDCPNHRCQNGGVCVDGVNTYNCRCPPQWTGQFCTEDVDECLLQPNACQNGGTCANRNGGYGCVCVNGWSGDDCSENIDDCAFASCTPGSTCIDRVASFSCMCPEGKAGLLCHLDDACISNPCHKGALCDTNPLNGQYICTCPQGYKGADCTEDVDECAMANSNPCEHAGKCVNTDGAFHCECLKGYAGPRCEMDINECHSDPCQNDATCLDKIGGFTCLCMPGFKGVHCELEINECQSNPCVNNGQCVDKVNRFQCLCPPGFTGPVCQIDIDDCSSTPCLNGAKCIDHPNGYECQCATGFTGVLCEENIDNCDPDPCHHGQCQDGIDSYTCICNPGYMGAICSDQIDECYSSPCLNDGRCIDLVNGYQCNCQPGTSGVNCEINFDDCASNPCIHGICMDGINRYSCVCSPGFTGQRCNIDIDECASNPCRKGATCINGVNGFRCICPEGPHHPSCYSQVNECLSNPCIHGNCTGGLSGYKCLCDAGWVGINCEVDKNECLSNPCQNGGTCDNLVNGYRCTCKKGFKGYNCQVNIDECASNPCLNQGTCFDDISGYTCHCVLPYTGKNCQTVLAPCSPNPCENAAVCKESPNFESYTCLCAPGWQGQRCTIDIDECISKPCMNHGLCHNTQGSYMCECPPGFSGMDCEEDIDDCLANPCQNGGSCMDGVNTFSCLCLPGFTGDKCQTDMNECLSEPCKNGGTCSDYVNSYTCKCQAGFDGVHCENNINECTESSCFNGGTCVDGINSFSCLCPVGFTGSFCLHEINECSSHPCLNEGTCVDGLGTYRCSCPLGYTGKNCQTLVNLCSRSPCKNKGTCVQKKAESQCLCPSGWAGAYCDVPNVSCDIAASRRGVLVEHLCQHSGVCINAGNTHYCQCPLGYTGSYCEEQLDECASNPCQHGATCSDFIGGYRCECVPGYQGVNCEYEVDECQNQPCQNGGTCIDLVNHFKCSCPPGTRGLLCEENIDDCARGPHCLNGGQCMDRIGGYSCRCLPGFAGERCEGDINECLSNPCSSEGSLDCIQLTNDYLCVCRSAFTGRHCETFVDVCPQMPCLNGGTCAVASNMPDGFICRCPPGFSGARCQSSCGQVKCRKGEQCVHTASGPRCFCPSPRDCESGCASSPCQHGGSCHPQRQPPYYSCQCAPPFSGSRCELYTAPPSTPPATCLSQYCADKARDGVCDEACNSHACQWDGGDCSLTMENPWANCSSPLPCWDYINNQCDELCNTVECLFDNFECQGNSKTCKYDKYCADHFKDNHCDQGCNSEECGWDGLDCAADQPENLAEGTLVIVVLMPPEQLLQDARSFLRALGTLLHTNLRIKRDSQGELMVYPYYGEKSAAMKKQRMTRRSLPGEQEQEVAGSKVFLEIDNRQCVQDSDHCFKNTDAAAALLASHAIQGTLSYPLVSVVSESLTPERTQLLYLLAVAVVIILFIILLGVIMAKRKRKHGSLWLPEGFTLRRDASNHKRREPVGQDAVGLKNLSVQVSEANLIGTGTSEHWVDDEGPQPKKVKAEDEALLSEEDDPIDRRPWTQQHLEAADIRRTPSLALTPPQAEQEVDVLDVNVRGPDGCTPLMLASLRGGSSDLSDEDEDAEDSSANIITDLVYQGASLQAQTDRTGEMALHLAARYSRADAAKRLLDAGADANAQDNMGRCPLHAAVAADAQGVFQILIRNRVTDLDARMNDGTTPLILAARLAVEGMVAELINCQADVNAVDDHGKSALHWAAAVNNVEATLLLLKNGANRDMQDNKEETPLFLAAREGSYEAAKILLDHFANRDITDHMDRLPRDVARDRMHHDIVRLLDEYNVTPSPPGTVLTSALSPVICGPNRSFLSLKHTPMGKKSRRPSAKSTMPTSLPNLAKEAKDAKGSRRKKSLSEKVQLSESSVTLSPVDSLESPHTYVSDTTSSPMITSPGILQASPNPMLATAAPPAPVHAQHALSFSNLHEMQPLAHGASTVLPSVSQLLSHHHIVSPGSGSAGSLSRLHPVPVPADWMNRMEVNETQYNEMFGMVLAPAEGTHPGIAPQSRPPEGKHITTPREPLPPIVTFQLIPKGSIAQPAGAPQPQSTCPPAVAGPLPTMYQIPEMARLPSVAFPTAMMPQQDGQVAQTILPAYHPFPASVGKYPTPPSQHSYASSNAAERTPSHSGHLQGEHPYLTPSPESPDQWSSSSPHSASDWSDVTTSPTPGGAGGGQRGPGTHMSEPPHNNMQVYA
Experiment [6] deals with Pro-neuregulin-1, membrane-bound isoform (Homo sapiens) (UniProt Q02297). Kind of experiment: small molecules binding neuregulin-1 protein – biochemical, small-molecule microarray, fluorescence 635/667, psychiatric disease protein project, primary screen (AID 1075).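 Note: score combines 667 nm spot fluorescence with signal to noise.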 Particulars: NRG1 binding, 635 nm fluorescence, higher = more signal.
Pro-neuregulin-1, membrane-bound isoform (Homo sapiens), sequence (Q02297 whole entry, looked up, the tested form may be a part, canonical isoform): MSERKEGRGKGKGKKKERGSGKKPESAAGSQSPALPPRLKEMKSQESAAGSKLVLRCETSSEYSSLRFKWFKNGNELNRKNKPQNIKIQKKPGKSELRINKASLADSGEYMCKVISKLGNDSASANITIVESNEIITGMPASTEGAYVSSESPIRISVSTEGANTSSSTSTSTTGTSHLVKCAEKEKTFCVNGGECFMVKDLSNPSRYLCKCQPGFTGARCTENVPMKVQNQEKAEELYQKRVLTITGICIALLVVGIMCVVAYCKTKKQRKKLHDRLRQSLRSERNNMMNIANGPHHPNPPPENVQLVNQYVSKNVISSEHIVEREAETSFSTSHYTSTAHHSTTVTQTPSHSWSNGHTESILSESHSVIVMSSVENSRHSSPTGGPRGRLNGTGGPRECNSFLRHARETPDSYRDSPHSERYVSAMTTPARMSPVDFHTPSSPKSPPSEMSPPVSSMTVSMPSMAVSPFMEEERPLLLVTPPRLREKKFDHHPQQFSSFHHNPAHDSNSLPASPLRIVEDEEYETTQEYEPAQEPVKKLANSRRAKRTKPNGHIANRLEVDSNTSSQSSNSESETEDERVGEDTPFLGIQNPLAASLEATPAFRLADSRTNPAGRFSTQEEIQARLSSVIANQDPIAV
Experiment [7] has as its system Neuregulin-1 EGF-like domain. Kind of experiment: small molecules binding NRG1 EGF domain – biochemical, small-molecule microarray, 635 nm fluorescence, primary screen (AID 1081).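 Note: binding of the protein to compounds printed on small-molecule microarray slides.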 Conditions: higher = more signal.
Experiment [8] is described as follows: FRG1 expression reporter modulators in myotubes – cell-based, C2C12 myotubes, firefly/Renilla luciferase, luminescence, FRG1 inhibition for FSHD, primary screen (AID 1084). Particulars: FRG1 promoter luciferase, higher = more signal, called active from +8 up or from −8 down.
A short description of experiment [9]: small molecules captured by biotinylated probe aFST – biochemical, small-molecule microarray, fluorescence 635/667, stem cell growth factor project, primary screen (AID 1086).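 Note: score merges 667 nm fluorescence with signal-to-noise of each printed compound spot.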 Particulars: higher = more signal.
Experiment [10] is described as follows: binders of probe aHhip on microarray, primary screen, stem cell growth factor project, biochemical, small-molecule microarray, fluorescence 635/667 (AID 1087).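 Note: score merges spot fluorescence at 667nm with spot signal to noise ratio.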 Particulars: higher = more signal.
Experiment [11] deals with PRMT1 (protein arginine N-methyltransferase 1). Kind of experiment: small molecules binding arginine methyltransferase PRMT1 – biochemical, small-molecule microarray, 635 nm fluorescence, primary screen (AID 1088).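 Note: binding of Prmt1 protein to compounds spotted on small-molecule microarray slides.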 Particulars: higher = more signal.
Experiment [12] is described as follows: growth effects on S. cerevisiae YJM789 – YJM789 clinical isolate, OD600, 24 h, basal, primary screen (AID 1089).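 Note: growth of clinical yeast isolate S. cerevisiae YJM 789 seeded 1000 cells per well; test concentration not given here.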 Particulars: higher = more signal, called active from +8 up or from −8 down.
The nature of experiment [13]: S. pombe growth modifiers, basal conditions – strain 972, OD600, 24 h, no modulator, primary screen (AID 1090).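 Note: basal condition with compound alone and no growth modifier present; test concentration not given here.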 Conditions: S. pombe 972 growth, higher = more signal, called active from +8 up or from −8 down.
Experiment [14] is described as follows: budding yeast growth modifiers under rapamycin – strain BY4716, OD600, 96 h, primary screen (AID 1091). Note: test concentration not given here. Particulars: S. cerevisiae BY4716 + rapamycin, higher = more signal, called active from +8 up or from −8 down.
The target in experiment [15] is Torsin-1A-interacting protein 2 (Homo sapiens) (UniProt Q8NFQ8). Nature of the experiment: small molecules binding lysate-expressed LULL1 – cell lysate, human LULL1 lysate, 635/667 nm fluorescence, primary screen (AID 1092).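 Note: probe is lysate of COS7 cells overexpressing human LULL1; score merges per-feature 667 nm fluorescence with signal-to-noise.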 Conditions: small-molecule microarray, hLULL1 lysate binding, 635 nm fluorescence; higher = more signal.
Torsin-1A-interacting protein 2 (Homo sapiens), sequence (Q8NFQ8 whole entry, looked up): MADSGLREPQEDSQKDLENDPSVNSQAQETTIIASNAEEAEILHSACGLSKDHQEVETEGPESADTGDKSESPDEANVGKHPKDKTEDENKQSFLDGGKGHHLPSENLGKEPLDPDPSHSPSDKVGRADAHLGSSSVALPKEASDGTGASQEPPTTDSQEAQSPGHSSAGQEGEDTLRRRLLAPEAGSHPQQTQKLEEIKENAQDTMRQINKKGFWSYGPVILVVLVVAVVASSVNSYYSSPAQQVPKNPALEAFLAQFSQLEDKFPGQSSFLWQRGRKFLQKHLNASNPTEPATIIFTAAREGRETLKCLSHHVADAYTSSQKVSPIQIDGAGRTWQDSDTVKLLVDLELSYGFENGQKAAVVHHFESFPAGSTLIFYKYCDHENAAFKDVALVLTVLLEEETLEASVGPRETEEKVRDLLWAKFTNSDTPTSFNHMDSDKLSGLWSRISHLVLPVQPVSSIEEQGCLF
Experiment [16] in a line: optical density change of DRC41 E. coli – strain DRC41, OD650, 24 h, E. coli filamentation project, primary screen (AID 1093).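 Note: MC1000 strain lacking acrAB efflux and sulA so SOS filamentation is blocked; test concentration not given here.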 Particulars: E. coli DRC41 growth, higher = more signal, called active from +8 up or from −8 down.
Experiment [17] can be described thus: probe aLefty2 binding to arrayed compounds – biochemical, biotinylated probe, 635/667 nm fluorescence, primary screen (AID 1094).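 Note: score merges spot fluorescence near 667 nm with spot signal-to-noise ratio.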 Conditions: small-molecule microarray, higher = more signal.
Experiment [18] has as its system Noggin (protein binding on small-molecule microarray). Nature of the experiment: small molecules binding Noggin protein – biochemical, 635/667 nm fluorescence, primary screen (AID 1095).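 Note: score merges 667 nm feature fluorescence with signal to noise over triplicate slides.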 Conditions: 635 nm fluorescence, higher = more signal.
Experiment [19] has as its target Neurogenic locus notch homolog protein 3 (Homo sapiens) (UniProt Q9UM47). Nature of the experiment: small molecules binding NOTCH3 protein – biochemical, 635/667 nm fluorescence, primary screen (AID 1096). Conditions: small-molecule microarray, 635 nm fluorescence, higher = more signal.
Experiment [20] is described as follows: probe aEGFR binding to arrayed compounds – biochemical, biotinylated probe, 635/667 nm fluorescence, primary screen (AID 1097).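 Note: probe is a biotinylated anti-EGFR antibody binding compounds printed on slides; score combines fluorescence near 667 nm and signal to noise of each spot.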 Particulars: small-molecule microarray, higher = more signal.

`Cn1cccc1C(O)C1C=CC2C(=O)NC(=O)C2N1Nc1ccc(Cl)cc1Cl` (stereo not given): the composite z-score was found to be 0.435 in [1]; 0.263 in experiment [2]; 0.167 in [3]; 0.68 in [4]; 1.68 in experiment [5]; 2.04 in [6]. For the same compound, the composite z-score in experiment [7] was 1.15; in experiment [9] it was 1.92; in experiment [10], 0.107; in experiment [11], 1.04; in [15], 3.52; in experiment [17], 0.673. Also, the values for the composite z-score in experiment [18], in experiment [19] and in [20] were 0.405, 1.05 and 0.0201, respectively. Moreover, the z-score in [8] is 0.978 (inactive); in [12], -0.477 (inactive); in experiment [13], -1.81 (inactive); in [14], -0.356 (inactive); in experiment [16], -2.82 (inactive).

Take `C=CCN1C(=O)[C@@]2(CCS(=O)(=O)c3ccccc3)N=C(c3ccc(OCCCO)cc3)O[C@H]2c2ccccc21`: the composite z-score was found to be 0.162 in experiment [1]; 0.42 in [2]; 0.0076 in experiment [3]; 0.362 in [4]; 1.44 in experiment [5]; 1.72 in [6]. Further, the composite z-score was 1.24 in [7]; 1.03 in experiment [9]; -0.0672 in [10]; 1.54 in experiment [11]; 2.88 in experiment [15]; -0.0177 in [17]. Also, the composite z-score in experiment [18] worked out at 1.43; in [19], 1.12; in [20] it was 0.154. Further, the z-score in [8] is -3.77 (inactive); in [12], 0.15 (inactive); in experiment [13], -0.0698 (inactive); in experiment [14], 3.13 (inactive); in experiment [16] it was 0.192 (inactive).

As for `O=C(NCC(F)(F)F)[C@@H]1c2ccccc2C(=O)N(Cc2cc(F)cc(C(F)(F)F)c2)[C@H]1c1ccc(CO)cc1`, the composite z-score in experiment [1] was 0.148; in experiment [2], -0.823; in experiment [3], -0.0996; in experiment [4], -0.762; in experiment [5] it was -1; in experiment [6], -0.381. Moreover, the composite z-score in experiment [7] was 1.06; in experiment [9], -0.317; in experiment [10] it was -0.218; in experiment [11] it was -0.264; in experiment [15], 2.29; in [17], -0.0998. Further, the composite z-score was -1.08 in experiment [18], -1.13 in experiment [19] and -0.278 in [20]. The z-score was -0.0411 (inactive) in [8]; 0.0042 (inactive) in [12]; -0.793 (inactive) in experiment [13]; 0.29 (inactive) in experiment [14]; 0.463 (inactive) in [16].

Consider `O=C1C[C@@](C(=O)NCCN2CCOCC2)(c2ccc([N+](=O)[O-])cc2)[C@@H](c2ccc(CO)cc2I)N1C1CCCCC1`, for which the composite z-score was -0.218 in experiment [1]; -0.0103 in experiment [2]; -0.0736 in experiment [3]; 0.262 in experiment [4]; 0.64 in experiment [5]; 0.148 in [6]. In addition, the composite z-score in experiment [7] is 1.43; in experiment [9], -0.0352; in experiment [10], -0.0717; in [11], 1.3; in experiment [15], 2.79; in experiment [17] it was -0.147. For the same compound, the composite z-score in experiment [18] was 0.914; in experiment [19], 0.91; in experiment [20], -0.0963. The z-score is 1.21 (inactive) in [8]; -1.9 (inactive) in [12]; -2.09 (inactive) in experiment [13]; -1.05 (inactive) in experiment [14]; 0.685 (inactive) in experiment [16].

With `O=C1C=C(c2ccccc2)C(=O)c2ccc([C@H]3Oc4ccccc4S(=O)(=O)N4CCC[C@@H]34)cc21`, the composite z-score is -0.292 in experiment [1]; -0.303 in experiment [2]; -0.116 in experiment [3]; -0.0019 in [4]; -0.405 in experiment [5]; -0.775 in experiment [6]. Besides, the composite z-score in experiment [7] is -0.87; in experiment [9], -0.024; in experiment [10] it was 0.0659; in experiment [11] it was -0.208; in experiment [15], -1.27; in experiment [17], -0.18. Further, the composite z-score in [18] is -0.144; in [19], -0.272; in experiment [20], -0.119. For the same compound, the z-score in [8] was 2.5 (inactive); in [12], -0.818 (inactive); in experiment [13], -14.9 (active); in [14] it was 0.696 (inactive); in [16], 1.66 (inactive).

Consider `C=CCOC(=O)[C@H]1[C@@H]2C(=O)O[C@@H](c3ccccc3)[C@@H](c3ccccc3)N2[C@@H](c2ccc(OCCOC(=O)[C@H]3C[C@H]4C(=O)N[C@@H](CC(C)C)C(=O)N4[C@H]3c3cccc(OCCO)c3)cc2)[C@]12C(=O)Nc1ccc(I)cc12`, for which the composite z-score is -0.475 in [1]; 0.178 in experiment [2]; -0.0442 in experiment [3]; 0.823 in experiment [4]; 0.919 in [5]; -0.403 in [6]. The composite z-score in [7] is 1.17; in experiment [9], 0.157; in experiment [10], 0.0373; in experiment [11] it was 1.48; in experiment [15], 2.76; in experiment [17] it was -0.0416. The values for the composite z-score in [18], in experiment [19] and in experiment [20] were 0.972, 0.97 and 0.0436, respectively. The z-score in experiment [8] is 0.842 (inactive); in experiment [12] it was 0.219 (inactive); in experiment [13], 0.46 (inactive); in experiment [14], 2.8 (inactive); in experiment [16] it was -0.266 (inactive).

Turning to `COC(=O)[C@@]1(Cc2ccc(F)cc2)[C@H]2c3cc(C(=O)N4CCCC4)n(CCN4CNCC4=O)c3C[C@H]2CN1C(=O)c1ccccc1`, the composite z-score amounted to 0.144 in experiment [1]; 1.56 in [2]; 0.0732 in [3]; 0.132 in experiment [4]; 1.26 in [5]; 1.07 in [6]. Besides, the composite z-score in [7] amounted to 1.35; in experiment [9], 1.26; in experiment [10], 0.178; in experiment [11], 1.2; in [15], 3.97; in experiment [17] it was 0.459. For the same compound, the composite z-score is 0.46 in [18], 0.842 in experiment [19] and 0.118 in experiment [20]. The z-score was 4.7 (inactive) in [8]; 0.614 (inactive) in experiment [12]; -0.198 (inactive) in [13]; 0.316 (inactive) in experiment [14]; -0.151 (inactive) in experiment [16].

As to `CC1=C[C@@]2(CO)C(=O)[C@]3(CO3)[C@@H]1[C@H]1[C@]2(C)C=C(CO)C(=O)[C@]12CO2`, the composite z-score in [1] was -0.457; in experiment [2] it was -0.42; in experiment [3], -0.0782; in experiment [4], 0.345; in experiment [5], 0.31; in experiment [6], 0.194. The composite z-score in experiment [7] is 0.677; in [9], 0.614; in experiment [10], 0.459; in experiment [11], 0.295; in experiment [15], 0.0091; in [17], -0.113. For the same compound, the results for the composite z-score in experiment [18], in experiment [19] and in [20] were 0.177, 0.652 and -0.276, respectively. For the same compound, the z-score is -1.35 (inactive) in [8]; -1.32 (inactive) in experiment [12]; -9.27 (active) in experiment [13]; -0.946 (inactive) in experiment [14]; 0.179 (inactive) in [16].

Turning to `COC(=O)[C@@]1(Cc2ccc(OC)cc2)[C@H]2c3cc(C(=O)N4CCCC4)n(Cc4cccc5ccccc45)c3C[C@H]2CN1C(=O)c1ccccc1`, the composite z-score in experiment [1] is 0.176; in experiment [2], -0.214; in experiment [3], 0.401; in [4], 0.672; in experiment [5] it was 1.8; in [6], 1.42. For the same compound, the composite z-score in experiment [7] was 0.831; in [9], 0.849; in experiment [10], -0.115; in experiment [11] it was -0.88; in experiment [15], 3.02; in [17] it was 0.0082. Also, the composite z-score in experiment [18] came to 0.15; in experiment [19], 0.981; in experiment [20] it was 0.087. The z-score in experiment [8] is -0.404 (inactive); in experiment [12], 0.221 (inactive); in experiment [13], 1.82 (inactive); in experiment [14] it was 2.29 (inactive); in experiment [16] it was 0.0929 (inactive).
